We go through six compounds from PubChem BioAssay (NCATS).

Values joined by “and” are separate entries in the source; they are usually repeats but may differ in a detail not shown here. Identical values can stand only once. Records with an inconclusive call do not appear. Active and inactive are the calls of the source. Unless noted, calls come from the whole dose curve; as a rule, active = well fitted curve in the direction sought with a large enough effect; inconclusive = small, poorly fitted or top-dose-only effect, or another doubt; inactive = no such curve, though single readings can be large; an effect the other way counts as inactive or inconclusive.

Assay [1] in a line: qHTS Assay for Identifying Gametocytocidal Compounds (AID 743244).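 For max response: % is set by controls: 0 for no effect and ±100 for the full control effect; actives lower the fluorescent signal which means gametocytes are killed.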 Note: potency is the fitted concentration of half-maximal effect. The following applies: P. falciparum 3D7 stage III-V gametocytes, alamarBlue, 72 h; max response: stronger effect = lower value. Put shortly: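 A resazurin-based viability read-out was applied to mature P. falciparum gametocytes: 72 h compound treatment, then 24 h dye incubation, with falling fluorescence signalling gametocytocidal effect.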
Background: qHTS replaces the single test concentration by a dilution series.

Assay [2] is described as follows: qHTS profiling for inhibitors of Plasmodium falciparum (3D7) proliferation (AID 743322; call rule not given here;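 note: infected erythrocytes exposed to compound for 72 h before lysis; 100% = DMSO vehicle wells and 0% = 0.29 µM artemisinin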). The settings on record: P. falciparum 3D7 proliferation; at 28.7 µM (top of the series) unless noted. Put shortly:
(§1)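 Parasite DNA was quantified by SYBR Green I fluorescence (ex 485, em 535 nm) after overnight lysis in saponin/Triton buffer at room temperature. Cultures at 0.3% parasitemia and 2.5% hematocrit were first exposed to compound for 72 h at 37 C; signals were normalised to artemisinin (0.29 uM) and vehicle wells.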

Assay [3] is described as follows: qHTS profiling for inhibitors of Plasmodium falciparum (DD2) proliferation (AID 743323; call rule not given here). The following applies: lower = more inhibition; at 28.7 µM (top of the series) unless noted. Put shortly: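 Parasite proliferation measured via DNA-dye fluorescence, as uninfected erythrocytes lack DNA. Cultures at 0.3% parasitemia and 2.5% hematocrit incubated 72 h with compound; signal scaled between vehicle and 0.29 uM artemisinin wells.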

Assay [4] can be described thus: qHTS profiling for inhibitors of Plasmodium falciparum (HB3) proliferation (AID 743324).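 Note: 100% = DMSO vehicle wells and 0% = artemisinin-treated control wells.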 The following applies: Plasmodium falciparum HB3 blood-stage proliferation; at 28.7 µM (top of the series) unless noted. The method, boiled down: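 SYBR Green fluorescence (485 ex/535 em) of lysed cultures, incubated overnight at room temperature in the dark, quantifies parasite DNA. Infected erythrocytes at 0.3% parasitemia and 2.5% hematocrit were exposed 72 h; values normalized to DMSO and 0.29 uM artemisinin controls.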

A short description of assay [5]: qHTS profiling of the MIPE4 collection as inhibitors of Plasmodium falciparum (3D7) proliferation (AID 743344; call rule not given here). The settings on record: P. falciparum 3D7 in erythrocytes, SYBR Green DNA fluorescence, 72 h; at 28.5 µM (top of the series) unless noted. Put shortly: as §1
The nature of assay [6]: qHTS profiling of the MIPE4 collection as inhibitors of Plasmodium falciparum (DD2) proliferation (Rep 2) (AID 743346; call rule not given here). The following applies: P. falciparum Dd2 in erythrocytes, SYBR Green DNA, 72 h; at 28.5 µM (top of the series) unless noted. The method, boiled down:
as §1

Assay [7] is described as follows: qHTS profiling of the MIPE4 collection as inhibitors of Plasmodium falciparum (HB3) proliferation (AID 743347; call rule not given here;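 note: plate controls were DMSO vehicle wells for no effect and artemisinin wells for full effect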). The settings on record: P. falciparum HB3 in erythrocytes, SYBR Green DNA, 72 h; at 28.5 µM (top of the series) unless noted. Put shortly:
as §1

Assay [8] in a line: High-throughput drug toxicity screening in the BPDCN cell line Gen2.2 (AID 1224824; call rule not given here;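 note: cells exposed to compounds for 48 h before reading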). The following applies: Gen2.2 BPDCN cells; at 45.8 µM (top of the series) unless noted. Put shortly: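 Gen2.2 cells (500/well) in phenol red-free RPMI with 10% FBS were exposed to compounds for 48 h at 37 °C, 5% CO2. Viability was read by CellTiter-Glo luminescence and normalized to DMSO (100%) and 9.2 uM bortezomib (0%).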

Assay [9] is described as follows: High-throughput drug toxicity screening in the BPDCN cell line Cal-1 (AID 1224825; call rule not given here). The following applies: Cal-1 BPDCN cell viability, qHTS; at 45.8 µM (top of the series) unless noted. The method, boiled down:
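Percent activity derived from CellTiter-Glo luminescence, scaling DMSO to 100% and 9.2 uM final bortezomib to 0%. BPDCN Cal-1 cells (500/well, RPMI plus 10% FBS) incubated with compounds 48 hours at 37C before reading.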

Assay [10] can be described thus: qHTS assay for measurement of the activity of small molecule inhibitors on Zika virus induced Caspase-3 activity in human iPSC derived neural progenitor cells (hNPCs) (AID 1224857). Note: % of control where 0% means no effect; nearly all actives have a fitted effect of over 65% in size. The method, boiled down:
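Quantitative HTS format: human iPSC neural progenitors, 1 h compound pretreatment, ZIKV 2 FFU/cell for 6 h at 37 C. Percent inhibition derived from luminescent caspase-3/7 signal between uninfected and infected controls.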

The nature of assay [11]: qHTS assay for measurement of the activity of small molecule inhibitors on Zika virus induced Caspase-3 activity in human astrocytoma cells (AID 1224859).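 Note: plate controls were ZIKV-infected untreated cells for no effect and uninfected cells for full effect.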 The method, boiled down:
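Readout is luminescence from Caspase-Glo 3/7 added after a 6 h ZIKV infection (2 FFU/cell) of compound-pretreated (1 h) SNB-19 cells; data expressed as % inhibition versus uninfected and infected wells.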

Assay [12] can be described thus: qHTS Screen of the MIPE 4.0 Collection Against Ewings Sarcoma (RDES) (AID 1259252). Note: nearly all actives have a fitted effect of over 35% in size. Note: potency is the fitted concentration of half-maximal effect. The method, boiled down:
(§2)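 After a 4 h attachment period in RPMI/5% FBS, cells were pin-dosed with test compounds; DMSO served as negative and 9.2 uM bortezomib (final) as positive control. Luminescent CellTiter-Glo signal at 48 h defined viability.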

The nature of assay [13]: qHTS Screen of the MIPE 4.0 Collection Against Ewings Sarcoma (TC71) (AID 1259253). Note: nearly all actives have a fitted effect of over 40% in size. Note: potency is the fitted concentration of half-maximal effect. Put shortly: as §2
Assay [14] can be described thus: qHTS Screen of the MIPE 4.0 Collection Against Ewings Sarcoma (EW8) (AID 1259255).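 For viability: 100% = DMSO-treated cells and 0% = medium-only wells without cells.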 Note: nearly all actives have a fitted effect of over 35% in size. Note: potency is the fitted concentration of half-maximal effect. The method, boiled down: as §2
Assay [15] in a line: qHTS profiling of the MIPE4 collection as inhibitors of Plasmodium falciparum (DD2) proliferation (AID 743345; call rule not given here). The settings on record: P. falciparum Dd2 in erythrocytes, SYBR Green DNA, 72 h; at 28.5 µM (top of the series) unless noted. The method, boiled down: as §1
Assay [16] is described as follows: qHTS assay for cell viability of HEK293 cells (AID 743288). Note: potency is the fitted concentration of half-maximal effect; nearly all actives have a fitted effect of over 50% in size. The settings on record: ATP luminescence (CellTiter-Glo), 18 h; max response: stronger effect = lower value. The method, boiled down:
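After 18 h compound exposure at 37 C, parental HEK293 cells (2,000/well) are lysed with CellTiter-Glo and luminescence is read following 30 min at room temperature.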

A short description of assay [17]: qHTS assay for cell viability of the p53RE-bla HCT-116 cell line (AID 743292). Note: potency is the fitted concentration of half-maximal effect; nearly all actives have a fitted effect of over 55% in size. The method, boiled down:
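In this qHTS counter-screen, metabolically competent p53RE-bla HCT-116 cells were counted via their ATP content. Compounds were applied for 16 h at 37 C and luciferase-coupled luminescence was measured.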

On to `Oc1cccc(-c2nc(N3CCOCC3)c3oc4ncccc4c3n2)c1`, for which the max response in assay [1] is -13.9% (inactive). The remaining parasite growth % (stronger effect = lower value) in assay [2] is -0.106%. In assay [3], the activity, percent of control turned out to be 2.54%. Further, in [4], the remaining proliferation (% of control), lower = more inhibition came to 1.45%. The compound also gave a parasite growth, % of DMSO control in assay [5] of 6.68% [at 57.5 µM]. For the same compound, the parasite growth, % of control (lower = inhibition) in [6] amounted to 21.1% [at 57.5 µM]. The same compound yielded a growth, % of control in [7] of 5.67% [at 57.5 µM]. Also, the cell viability, % of control (lower = more cytotoxic) in assay [8] worked out at 8.19% [at 92.2 µM]. For the same compound, the viability (% of control) in [9] amounted to 17.8% [at 92.2 µM]. For the same compound, the Potency result in assay [10] and in assay [11] was “inactive” throughout. For the same compound, the Potency in [12] was 0.96 µM (active); in assay [13], 0.152 µM (active); in assay [14] it was 0.429 µM (active).
`CCc1cc(Nc2nccc(-c3c(-c4ccc(OC)c(C(=O)Nc5c(F)cccc5F)c4)nc4ccccn34)n2)c(OC)cc1N1CCC(N2CCN(S(C)(=O)=O)CC2)CC1`: the Potency in assay [1] was 3.72 µM (active); in assay [12], 26.4 µM (active); in assay [13], 18.7 µM (active); in [14], 18.7 µM (active). Further, the remaining parasite growth % (stronger effect = lower value) in [2] is -0.479%. Also, in [3], the activity, percent of control was determined as 0.369%. The remaining proliferation (% of control), lower = more inhibition in assay [4] was -0.677%. In [5], this compound yielded a parasite growth, % of DMSO control of 4.93%. This compound also returned a parasite growth remaining, % of DMSO control (lower = more inhibition) in assay [15] of 6.42%. The parasite growth, % of control (lower = inhibition) in assay [6] turned out to be 14.9%. Moreover, the growth, % of control in assay [7] came to 4.27%. Also, in assay [8], the cell viability, % of control (lower = more cytotoxic) worked out at 179%. Further, in [9], the viability (% of control) is 79.3%. The Potency result in assay [10] and in assay [11] was “inactive” throughout.
As for `O=C(O)CCc1ccc(NCc2cccc(Oc3ccccc3)c2)cc1`, the max response in assay [1] was 20.3% (inactive). Besides, the remaining parasite growth % (stronger effect = lower value) in assay [2] was determined as 29.5%. The activity, percent of control in assay [3] came to 102%. For the same compound, the remaining proliferation (% of control), lower = more inhibition in [4] came out at 98.6%. The compound also yielded a parasite growth, % of DMSO control in assay [5] of 93.6%. In assay [15], this compound gave a parasite growth remaining, % of DMSO control (lower = more inhibition) of 87.8%. In assay [6], the parasite growth, % of control (lower = inhibition) came to 210%. The growth, % of control in assay [7] came out at 76.8%. Besides, the cell viability, % of control (lower = more cytotoxic) in assay [8] was 132%. The viability (% of control) in assay [9] worked out at 108%. Further, the Potency result in [10], in assay [11], in assay [12], in [13] and in [14] was “inactive” in each case.
As to `Cc1cc2c(C(C)C)c(O)c(O)c(C=O)c2c(O)c1-c1c(C)cc2c(C(C)C)c(O)c(O)c(C=O)c2c1O`, the Potency in [16] is 35.5 µM (active); in assay [17] it was 12.6 µM (active); in assay [12], 10.5 µM (active); in assay [13] it was 13.2 µM (active); in [14] it was 11.8 µM (active). Also, in assay [2], the remaining parasite growth % (stronger effect = lower value) is 5.05% and 5.11%. Further, the activity, percent of control in assay [3] was 13.9% and 10.5%. In addition, the remaining proliferation (% of control), lower = more inhibition in [4] is -0.222% and 1.83%. In [5], this compound yielded a parasite growth, % of DMSO control of 8.6%. In assay [15], this compound displayed a parasite growth remaining, % of DMSO control (lower = more inhibition) of 15%. Also, the parasite growth, % of control (lower = inhibition) in [6] was found to be 19.3%. Besides, the growth, % of control in assay [7] is 14.8%. In addition, the cell viability, % of control (lower = more cytotoxic) in assay [8] is 14.5%. In addition, the viability (% of control) in assay [9] turned out to be 6.4%. The Potency result in assay [10] and in [11] was “inactive” in each case.
For the compound `CC(c1cc2ccccc2s1)N(O)C(N)=O` (configuration not stated), the max response in assay [1] was 2.55% (inactive). The remaining parasite growth % (stronger effect = lower value) in assay [2] stood at 101% [at 57.5 µM]. In addition, the activity, percent of control in [3] came to 101% [at 57.5 µM]. In [4], the remaining proliferation (% of control), lower = more inhibition is 109% [at 57.5 µM]. Besides, the parasite growth, % of DMSO control in assay [5] turned out to be 94.1%. Moreover, the parasite growth, % of control (lower = inhibition) in [6] worked out at 140%. The cell viability, % of control (lower = more cytotoxic) in assay [8] is 150%. In addition, the viability (% of control) in assay [9] is 110%. For the same compound, the Potency entry in assay [10], in [11], in [12], in [13] and in [14] was “inactive” throughout.
Regarding `CCC(C)(C)C(=O)O[C@H]1C[C@@H](C)C=C2C=C[C@H](C)[C@H](CC[C@@H]3C[C@@H](O)CC(=O)O3)[C@H]21`, the max response in [1] was 5.81% (inactive). Further, the remaining parasite growth % (stronger effect = lower value) in assay [2] was determined as 116% [at 9.63 µM]. Besides, in assay [3], the activity, percent of control turned out to be 96.4% [at 9.63 µM]. Also, in assay [4], the remaining proliferation (% of control), lower = more inhibition came out at 86.8% [at 9.63 µM]. Besides, the parasite growth, % of DMSO control in assay [5] is 6.94%. Further, the parasite growth, % of control (lower = inhibition) in [6] came to 13.8%. Besides, in assay [7], the growth, % of control came to 3.36%. Also, in assay [8], the cell viability, % of control (lower = more cytotoxic) was 26.7%. In addition, in [9], the viability (% of control) stood at 59.6%. The Potency entry in [10] and in assay [11] was “inactive” each time. Besides, the results for the Potency in assay [12], in assay [13] and in assay [14] were 23.5 µM (active), 11.8 µM (active) and 18.7 µM (active), respectively.
